Bioassay records (PubChem)
SKKanGAS inh = S. pyogenes SKKanGAS growth inhibitors in kanamycin, primary screen, streptokinase expression inhibitor project, SKKanGAS strain, BacTiter-Glo luminescence | 1.3% of 300,000 active | AID 1662, 2009 | 6 h | inhibition, % at 7.5 µM;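 active = mean replicate score, as percent of positive control median, at least 50; inconclusive = mean below 50 but one replicate at or above 50; inactive = mean and every replicate below 50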;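 note: strain carries kanamycin resistance gene driven by streptokinase promoter and grows in 40 µg/ml kanamycin; loss of luminescence reflects streptokinase promoter inhibition or plain growth inhibition; 0% = median of DMSO wells and 100% = positive control at its reference dose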
tim10-1 inh = growth inhibitors of tim10-1 mutant yeast, primary screen, luminescence, uHTS | S. cerevisiae tim10-1 ts strain growth, BacTiter-Glo, 24 h | inhibition, % at 20 µM | 2.2% of 330,000 active | AID 463190, 2010;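 active = inhibition of at least 40%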;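 note: mutant grown at 25 °C; 0% = DMSO wells with yeast and 100% = wells holding no yeast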
NLRP3 yeast inh = NALP3 inflammasome inhibitors in reconstituted yeast, primary screen, luminescence, uHTS; 0.39% of 330,000 active; Yeast reconstituted NLRP3/ASC/caspase-1, beta-gal luminescence, 24 h; inhibition, % at 10 µM; AID 2825, 2010;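 active = inhibition of 50% or more; inactive = inhibition below 50%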;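 note: plate controls were induced DMSO wells for no effect and uninduced yeast grown without galactose for full effect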
tim23-1 inh = growth inhibitors of tim23-1 mutant yeast, primary screen, luminescence, uHTS; inhibition, % at 20 µM; S. cerevisiae tim23-1 growth, BacTiter-Glo luminescence, 24 h; 1.3% of 330,000 active;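 active = growth inhibition of the mutant yeast at or above 50%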;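 note: temperature-sensitive mutant grown at 25 °C; plate controls were DMSO-treated mutant yeast for no effect and medium wells lacking yeast for full effect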
PfHsp90 set2 = growth inhibition of PfHsp90-expressing yeast, primary screen, antimalarial PfHsp90 inhibitor project, S. cerevisiae, BacTiter-Glo luminescence, single point, set 2; BacTiter-Glo ATP, 48 h; yeast lacking PDR1 and PDR3 efflux regulators; inhibition, % at 9.4 µM; 0.32% of 310,000 active; AID 504621, 2011;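 active = every replicate shows inhibition above about 80%, whatever the replicate mean, limit read from the data; inconclusive = mean inhibition reaches the set limit but some replicate falls short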;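 note: 0% = DMSO neutral controls and 100% = 20 µM radicicol positive controls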
TIM10 inh = growth inhibitors of isogenic TIM10 control yeast, primary screen, counter-screen for tim10-1 yeast inhibitor project, luminescence, uHTS | S. cerevisiae TIM10 strain growth, BacTiter-Glo luminescence, 24 h | inhibition, % at 10 µM | 1.4% of 330,000 active;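 active = inhibition of 40% or more at the single tested concentration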;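 note: wild-type TIM10 isogenic control strain grown at permissive 25 °C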
The depositor's hits bear a star. The list is not random: actives were taken first. Their share in the collection is about 4.6%.

What do the screens show for `NC(=O)N/N=C/c1c(O)ccc2oc3c(c12)CCCC3`?
SKKanGAS inh: 9.9; tim10-1 inh: 12.5; NLRP3 yeast inh: 9.7; tim23-1 inh: 2.4; PfHsp90 set2: -23.1; TIM10 inh: 18.7

Results for CCOC(=O)C1=NN(C(=O)c2ccc(C)cc2)C(O)(c2ccc(Cl)cc2)C1 (configuration not stated) ?
SKKanGAS inh: 55.3*; tim10-1 inh: 29.4; NLRP3 yeast inh: -13.2; tim23-1 inh: 19.8; PfHsp90 set2: -28.6; TIM10 inh: 14.4

What do the screens show for `Cn1c2ccccc2c(=O)c2ccc(C#Cc3ccc(N)cc3)cc21`?
SKKanGAS inh: 69.8*; tim10-1 inh: 27.3; NLRP3 yeast inh: 14.4; tim23-1 inh: 30.1; PfHsp90 set2: -8.8; TIM10 inh: 21.4

What do the screens show for `O=C1OC(c2ccccc2)(c2cc(Br)c(O)c(Br)c2)c2ccccc21` (configuration not stated)?
PfHsp90 set2: 114.9*

How did O=C(CSc1nc(N2CCOCC2)nc(N2CCOCC2)n1)Nc1cccc(C(F)(F)F)c1 do in these assays?
SKKanGAS inh: 53.7*; tim10-1 inh: -4.8; NLRP3 yeast inh: 5.8; tim23-1 inh: -10.0; PfHsp90 set2: 2.9; TIM10 inh: 0.7

What do the screens show for `Cc1cc(F)ccc1NC(=O)Cn1c(C)csc1=O`?
tim10-1 inh: 5.4; NLRP3 yeast inh: -6.1; tim23-1 inh: -15.1; PfHsp90 set2: 15.3; TIM10 inh: 3.5

What do the screens show for `CCN(CC(=O)NC1CCS(=O)(=O)C1)S(=O)(=O)c1ccc(C)cc1C` (configuration not stated)?
SKKanGAS inh: 0.0; tim10-1 inh: 6.9; NLRP3 yeast inh: -3.6; tim23-1 inh: 6.1; PfHsp90 set2: 21.8; TIM10 inh: 4.7

Results for Oc1c(N=NC(=S)Nc2ccccc2F)c2ccccc2n1Cc1ccccc1F ?
SKKanGAS inh: 79.0*; tim10-1 inh: 16.7; NLRP3 yeast inh: 12.2; tim23-1 inh: 1.5; PfHsp90 set2: -9.9; TIM10 inh: 12.3

What do the screens show for `CCn1cc(C(=O)O)c(=O)c2cc(F)c(N3CCN(C(=S)NC(=O)c4cc(OC)cc(OC)c4)CC3)cc21`?
SKKanGAS inh: inconclusive; tim10-1 inh: 35.3; NLRP3 yeast inh: 16.2; tim23-1 inh: 16.5; PfHsp90 set2: 2.1; TIM10 inh: -3.4

How did Cc1cccc(NC(=O)c2cccc(S(=O)(=O)NCc3ccccc3)c2)n1 do in these assays?
SKKanGAS inh: -15.8; tim10-1 inh: 18.5; NLRP3 yeast inh: 17.8; tim23-1 inh: 21.8; PfHsp90 set2: 23.0; TIM10 inh: 5.0

What do the screens show for `CCN(CC)C1CC(=O)N(c2ccc(Br)cc2)C1=O` (configuration not stated)?
SKKanGAS inh: 2.7; tim10-1 inh: 28.4; NLRP3 yeast inh: 11.0; tim23-1 inh: 30.0; PfHsp90 set2: 112.1*; TIM10 inh: 25.1

Results for COc1cccc(-c2nc(-c3ccc4c(c3)NC(=O)CO4)cs2)c1 ?
SKKanGAS inh: 13.2; tim10-1 inh: 17.9; NLRP3 yeast inh: 17.7; tim23-1 inh: 16.2; PfHsp90 set2: -19.3; TIM10 inh: 19.7

What do the screens show for `CCCS(=O)(=O)Nc1cccc(-c2nc3cccnc3s2)c1`?
SKKanGAS inh: -13.6; tim10-1 inh: 19.8; NLRP3 yeast inh: 4.2; tim23-1 inh: 23.3; PfHsp90 set2: -38.3; TIM10 inh: 3.6

What do the screens show for `O=C(CNC(=O)c1ccc2c(c1)OCO2)N/N=C/c1cc(Br)ccc1O`?
SKKanGAS inh: 60.7*; tim10-1 inh: -2.4; NLRP3 yeast inh: -20.2; tim23-1 inh: -18.3; PfHsp90 set2: -13.3; TIM10 inh: 11.2

What do the screens show for `Cc1ccc(C(C)NC(=O)CSc2ccc(S(=O)(=O)N3CCOCC3)cn2)cc1C` (configuration not stated)?
PfHsp90 set2: -12.3

How did CCCCCn1c(N)c(-c2nc3ccccc3s2)c2c([N+](=O)[O-])nn(CC)c(=O)c21 do in these assays?
SKKanGAS inh: 54.3*; tim10-1 inh: 7.7; NLRP3 yeast inh: 5.4; tim23-1 inh: 15.4; TIM10 inh: 0.2

How did CCCCSc1ccc2nc(-c3ccc(C#N)cc3)cn2c1 do in these assays?
SKKanGAS inh: 53.6*; tim10-1 inh: 19.2; NLRP3 yeast inh: 36.9; tim23-1 inh: 26.2; PfHsp90 set2: -10.2; TIM10 inh: 15.5

Results for O=C(Cn1nnc(-c2ccccc2)n1)N/N=C/c1cc([N+](=O)[O-])ccc1O ?
SKKanGAS inh: 101.3*; tim10-1 inh: 5.2; NLRP3 yeast inh: 10.8; tim23-1 inh: -5.9; PfHsp90 set2: -50.8; TIM10 inh: 16.3

What do the screens show for `COc1ccc(N2CC(C(=O)Nc3c(C(N)=O)oc4ccccc34)CC2=O)cc1` (configuration not stated)?
SKKanGAS inh: -8.2; tim10-1 inh: -1.4; NLRP3 yeast inh: 27.0; tim23-1 inh: 16.3; PfHsp90 set2: 42.8; TIM10 inh: 6.9

Results for Cc1cccc(-n2c(O)c(C=Nc3cccc(O)c3)c3ccccc3c2=O)n1 ?
SKKanGAS inh: 6.5; tim10-1 inh: -4.7; NLRP3 yeast inh: -12.0; tim23-1 inh: 16.0; PfHsp90 set2: -18.6; TIM10 inh: 9.6

What do the screens show for `CC1(C2CC2)NC(=O)N(CC(=O)Nc2ccccc2F)C1=O` (configuration not stated)?
tim10-1 inh: -14.0; NLRP3 yeast inh: 6.6; tim23-1 inh: -2.4; PfHsp90 set2: 5.2; TIM10 inh: 2.9

Results for COc1ccc(C#Cc2ccc3c(=O)c4ccccc4n(C)c3c2)cc1 ?
SKKanGAS inh: 75.7*; tim10-1 inh: 28.6; NLRP3 yeast inh: 15.2; tim23-1 inh: 15.6; PfHsp90 set2: -44.5; TIM10 inh: 20.6

Results for CCOC(=O)c1c(N)sc(C(=O)OC)c1C ?
SKKanGAS inh: 6.8; tim10-1 inh: 1.9; NLRP3 yeast inh: 19.5; tim23-1 inh: 5.5; PfHsp90 set2: -15.2; TIM10 inh: -14.6

How did Clc1ccccc1CSc1cc2c(nn1)-c1ccccc1CC2 do in these assays?
SKKanGAS inh: 35.7; tim10-1 inh: 24.3; NLRP3 yeast inh: 6.0; tim23-1 inh: 17.2; PfHsp90 set2: 18.3; TIM10 inh: 15.3

Results for Cc1[nH]n(-c2cccc3ccccc23)c(=O)c1/C=N/NC(=O)c1cccc([N+](=O)[O-])c1 ?
SKKanGAS inh: 53.0*; tim10-1 inh: 16.7; NLRP3 yeast inh: 12.5; tim23-1 inh: -3.2; PfHsp90 set2: -2.8; TIM10 inh: 4.7
